The term AC50 denotes the concentration giving half of the maximal activity seen.

We go through 35 compounds from PubChem BioAssay (EPA / NIEHS).

SMILES strings stand for the structures. “And” between values parts separate entries of the source, which are not always exact repeats. Identical values can stand only once. Inconclusive results are not listed. Where a structure was tested more than once in an assay, its records may differ in their call. The source made the active and inactive calls. How the source made its calls, unless noted: active means hit-call score of the fitted dose curve at least 0.9, where 1 is the maximum; inactive means score below 0.9.

Nuclear respiratory factor 1 (Homo sapiens), sequence (Q16656 whole entry, looked up): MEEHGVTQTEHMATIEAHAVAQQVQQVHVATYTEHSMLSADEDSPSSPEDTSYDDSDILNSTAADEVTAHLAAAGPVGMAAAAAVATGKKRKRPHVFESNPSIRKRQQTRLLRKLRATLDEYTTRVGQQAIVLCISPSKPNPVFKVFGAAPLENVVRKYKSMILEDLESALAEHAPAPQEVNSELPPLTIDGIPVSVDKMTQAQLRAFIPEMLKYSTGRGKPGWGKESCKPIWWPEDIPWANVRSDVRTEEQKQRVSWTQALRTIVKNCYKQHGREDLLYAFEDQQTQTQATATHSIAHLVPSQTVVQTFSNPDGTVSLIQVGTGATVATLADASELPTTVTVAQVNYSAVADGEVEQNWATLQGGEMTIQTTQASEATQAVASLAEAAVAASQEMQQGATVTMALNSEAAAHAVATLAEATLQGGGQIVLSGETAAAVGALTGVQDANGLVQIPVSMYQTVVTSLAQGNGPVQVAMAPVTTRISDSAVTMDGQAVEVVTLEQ
Transcriptional activator Myb (Homo sapiens), sequence (P10242 whole entry, looked up): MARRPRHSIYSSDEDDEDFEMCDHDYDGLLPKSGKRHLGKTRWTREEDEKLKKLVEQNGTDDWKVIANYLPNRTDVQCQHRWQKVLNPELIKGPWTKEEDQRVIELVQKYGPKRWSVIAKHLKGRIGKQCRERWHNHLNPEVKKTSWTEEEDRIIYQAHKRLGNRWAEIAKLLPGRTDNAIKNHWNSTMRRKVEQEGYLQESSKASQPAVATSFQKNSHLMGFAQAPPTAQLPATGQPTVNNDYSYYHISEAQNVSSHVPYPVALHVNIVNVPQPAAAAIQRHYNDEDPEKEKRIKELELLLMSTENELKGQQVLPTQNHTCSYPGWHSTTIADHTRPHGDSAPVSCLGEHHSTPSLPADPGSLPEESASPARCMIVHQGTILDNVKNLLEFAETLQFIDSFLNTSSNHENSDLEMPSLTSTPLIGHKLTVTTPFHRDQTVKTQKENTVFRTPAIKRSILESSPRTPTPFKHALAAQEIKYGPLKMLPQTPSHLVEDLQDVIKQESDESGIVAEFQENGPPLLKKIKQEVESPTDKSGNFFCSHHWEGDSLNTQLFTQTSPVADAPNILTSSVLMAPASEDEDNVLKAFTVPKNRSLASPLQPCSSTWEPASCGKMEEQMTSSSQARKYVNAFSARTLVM

One assay deals with Nuclear receptor subfamily 4 group A member 2 (Homo sapiens) (UniProt P43354). Kind of assay: ATG_NURR1_TRANS: Attagene TRANS-FACTORIAL HepG2 Assay for human Nuclear Receptor Related Protein 1 (NURR1) (AID 2282985; active means hit-call score of the fitted dose curve at least 0.9, where 1 is the maximum). The settings on record: HepG2 Attagene TRANS reporter, mRNA readout. In outline: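 Transient transfection of HepG2, human liver cells, with multiple GAL4-UAS reporter transcription units. Cells dosed 24 h, RNA isolated, reverse-transcribed, PCR-amplified, FAM-labelled, HpaI-digested, sized by capillary electrophoresis. DMSO served as negative control.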
Nuclear receptor subfamily 4 group A member 2 (Homo sapiens), sequence (P43354 whole entry, looked up, the tested form may be a part): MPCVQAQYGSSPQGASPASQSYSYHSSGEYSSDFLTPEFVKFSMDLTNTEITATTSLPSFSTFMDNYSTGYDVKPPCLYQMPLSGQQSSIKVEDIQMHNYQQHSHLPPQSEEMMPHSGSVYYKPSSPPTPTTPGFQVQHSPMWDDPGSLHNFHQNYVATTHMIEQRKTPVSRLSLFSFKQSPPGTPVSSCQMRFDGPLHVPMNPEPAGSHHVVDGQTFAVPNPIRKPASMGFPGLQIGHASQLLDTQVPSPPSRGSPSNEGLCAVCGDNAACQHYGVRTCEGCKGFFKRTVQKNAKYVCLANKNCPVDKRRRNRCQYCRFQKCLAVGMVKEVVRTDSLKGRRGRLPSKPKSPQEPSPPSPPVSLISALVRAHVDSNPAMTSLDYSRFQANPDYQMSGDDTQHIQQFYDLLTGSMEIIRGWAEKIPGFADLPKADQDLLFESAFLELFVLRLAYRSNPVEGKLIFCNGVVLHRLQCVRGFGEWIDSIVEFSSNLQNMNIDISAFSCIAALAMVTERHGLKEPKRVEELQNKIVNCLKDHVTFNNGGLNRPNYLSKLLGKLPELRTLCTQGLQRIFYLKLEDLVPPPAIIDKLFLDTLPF
Take `C/C=C(\C)C(=O)OC/C=C(\C)CCC=C(C)C`: the AC50 is 20 µM (active).

Take `CC(C)N(c1ccccc1)C(C)C`: the compound was classed as inactive.

As for `OCCCO`, the result was inactive.

In the case of `C[C@H](CCC(=O)O)[C@H]1CC[C@H]2[C@@H]3CC[C@@H]4C[C@H](O)CC[C@]4(C)[C@H]3CC[C@]12C`, the AC50 is 27.7 µM (active).

Take `CC(C)COC(=O)c1ccccc1O`: the result was inactive.

As for `c1coc(CNc2ncnc3nc[nH]c23)c1`, the call was inactive.

`N=C1N=C(N)c2ccccc21`: the compound was classed as inactive.

Turning to `[Cu+]`, the call was inactive.

Take `C1=COCCC1`: the result was inactive.

With `CC(C)(C)c1cc(CCC(=O)OCCSCCOC(=O)CCc2cc(C(C)(C)C)c(O)c(C(C)(C)C)c2)cc(C(C)(C)C)c1O`, the result was inactive.

Consider `O=C(C=Cc1ccccc1)OCCCc1ccccc1`, for which the call was inactive.

For the compound `CC/C=C\C#N`, the compound was called inactive.

Turning to `CC(C)(C)c1cccc(O)c1`, the compound was classed as inactive.

On to `CCCCCCCCOC(=O)c1ccc(O)cc1`, for which the result was inactive.

For the compound `NC(=O)c1cnccn1`, the compound was classed as inactive.

For `O=C(c1ccc(OCCN2CCCCC2)cc1)c1c(-c2ccc(O)cc2)sc2cc(O)ccc12`, the compound was classed as inactive.

Consider `CC/C(=C(\c1ccccc1)c1ccc(OCCN(C)C)cc1)c1ccccc1`, for which the compound was classed as inactive.

The next assay concerns the target Transcriptional activator Myb (Homo sapiens) (UniProt P10242). The assay is described as follows: ATG_Myb_CIS: Attagene CIS-FACTORIAL HepG2 Assay for human Myeloblastosis (Myb) Proto-Oncogene Transcription Factor (AID 2282986). The settings on record: HepG2 Attagene CIS-FACTORIAL Myb reporter transcription; actives raise or lower the signal. In outline: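 Fluorescence signals from capillary electrophoresis of RT-PCR-amplified reporter cDNA give the read-out. Cells: HepG2 transfected with multiple cis-regulated reporter units. Exposure lasts 24 hours; DMSO defines baseline for gain or loss of signal.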
As to `CCCCOC(=O)C(C)OC(=O)CCC` (stereo not given), the compound was classed as inactive.

For the compound `CC(=N[Si](C)(C)C)O[Si](C)(C)C`, the result was inactive.

Consider `C/C=C(\C)C(=O)OC/C=C(\C)CCC=C(C)C`, for which the compound was classed as inactive.

Consider `CC(C)N(c1ccccc1)C(C)C`, for which the outcome was inactive.

With `OCCCO`, the outcome was inactive.

`Nc1ccc(N)c([N+](=O)[O-])c1`: the outcome was inactive.

Regarding `COc1ccc(OC)cc1`, the outcome was inactive.

On to `C[C@H](CCC(=O)O)[C@H]1CC[C@H]2[C@@H]3CC[C@@H]4C[C@H](O)CC[C@]4(C)[C@H]3CC[C@]12C`, for which the outcome was inactive.

In the case of `CC(C)COC(=O)c1ccccc1O`, the result was inactive.

As for `c1coc(CNc2ncnc3nc[nH]c23)c1`, the result was inactive.

Turning to `O=C(OCc1ccccc1)c1ccccc1O`, the call was inactive.

Consider `CC(=O)CCC(=O)O`, for which the compound was called inactive.

For `CC1=CC(O)CC(C)(C)C1` (stereo not given), the call was inactive.

Regarding `CCCC[N+](C)(CCCC)CCCC`, the compound was called inactive.

As for `[Cu+]`, the compound was called inactive.

On to `CC(=O)c1ccc(C)cc1`, for which the call was inactive.

Turning to `CCOC(=O)CC(C)C`, the call was inactive.

In the case of `NC(N)=NC(N)=NCCc1ccccc1`, the outcome was inactive.

Take `CC(C)(C)c1cc(CCC(=O)OCCSCCOC(=O)CCc2cc(C(C)(C)C)c(O)c(C(C)(C)C)c2)cc(C(C)(C)C)c1O`: the compound was called inactive.

On to `O=C(C=Cc1ccccc1)OCCCc1ccccc1`, for which the outcome was inactive.

Consider `CC/C=C\CCOC(=O)C(C)C`, for which the compound was called inactive.

In the case of `CC/C=C\C#N`, the outcome was inactive.

`CCCCCCC(C)O` (stereo not given): the outcome was inactive.

With `CC(C)(C)c1cccc(O)c1`, the outcome was inactive.

For `CC(C)(O)C(=O)c1ccc(OCCO)cc1`, the call was inactive.

Turning to `Cc1ccc(C(C)(C)O)cc1`, the call was inactive.

For `CCCCCCCCOC(=O)c1ccc(O)cc1`, the result was inactive.

As to `NC(=O)c1cnccn1`, the outcome was inactive.

Turning to `CCCCCCCCCCCCN1CCOCC1`, the outcome was inactive.

Take `O=C(c1ccc(OCCN2CCCCC2)cc1)c1c(-c2ccc(O)cc2)sc2cc(O)ccc12`: the AC50 is 18.5 µM (active) and the call was inactive.

Take `CC/C(=C(\c1ccccc1)c1ccc(OCCN(C)C)cc1)c1ccccc1`: the result was inactive.

For `NC(N)=S`, the compound was classed as inactive.

The target of a further assay is Nuclear respiratory factor 1 (Homo sapiens) (UniProt Q16656). Kind of assay: ATG_NRF1_CIS: Attagene CIS-FACTORIAL HepG2 Assay for human Nuclear Respiratory Factor 1 (NRF1) Orphan Gene (AID 2282987). The following applies: HepG2 NRF1 cis-element reporter, Attagene multiplex; actives raise or lower the signal. In outline:
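Transcriptional reporter readout, one component of a 52-endpoint multiplexed HepG2 panel. Exposure 24 h; mRNA detected via RT-PCR and fluorescent capillary electrophoresis; fitting in both directions against DMSO.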
Turning to `CCCCOC(=O)C(C)OC(=O)CCC` (stereo not given), the outcome was inactive.

Turning to `CC(=N[Si](C)(C)C)O[Si](C)(C)C`, the compound was classed as inactive.

In the case of `C/C=C(\C)C(=O)OC/C=C(\C)CCC=C(C)C`, the outcome was inactive.

In the case of `CC(C)N(c1ccccc1)C(C)C`, the result was inactive.

Regarding `OCCCO`, the outcome was inactive.

As for `COc1ccc(OC)cc1`, the outcome was inactive.

As to `C[C@H](CCC(=O)O)[C@H]1CC[C@H]2[C@@H]3CC[C@@H]4C[C@H](O)CC[C@]4(C)[C@H]3CC[C@]12C`, the compound was classed as inactive.

For `CC(C)COC(=O)c1ccccc1O`, the compound was classed as inactive.

For `c1coc(CNc2ncnc3nc[nH]c23)c1`, the call was inactive.

Take `O=C(OCc1ccccc1)c1ccccc1O`: the result was inactive.

Consider `CC(=O)CCC(=O)O`, for which the compound was called inactive.

Consider `CC1=CC(O)CC(C)(C)C1` (stereo not given), for which the call was inactive.

With `CCCC[N+](C)(CCCC)CCCC`, the compound was classed as inactive.

Consider `N=C1N=C(N)c2ccccc21`, for which the compound was called inactive.

As for `[Cu+]`, the compound was classed as inactive.

With `CC(=O)c1ccc(C)cc1`, the compound was called inactive.

With `CCOC(=O)CC(C)C`, the outcome was inactive.

In the case of `C1=COCCC1`, the compound was classed as inactive.

With `NC(N)=NC(N)=NCCc1ccccc1`, the compound was called inactive.

On to `CC(C)(C)c1cc(CCC(=O)OCCSCCOC(=O)CCc2cc(C(C)(C)C)c(O)c(C(C)(C)C)c2)cc(C(C)(C)C)c1O`, for which the outcome was inactive.

Turning to `O=C(C=Cc1ccccc1)OCCCc1ccccc1`, the call was inactive.

`CC/C=C\CCOC(=O)C(C)C`: the compound was classed as inactive.

For the compound `CC1COC(=O)O1` (stereo not given), the result was inactive.

`CC/C=C\C#N`: the compound was classed as inactive.

As to `CCCCCCC(C)O` (stereo not given), the result was inactive.

As for `CC(C)(C)c1cccc(O)c1`, the outcome was inactive.

Regarding `CC(C)(O)C(=O)c1ccc(OCCO)cc1`, the outcome was inactive.

In the case of `Cc1ccc(C(C)(C)O)cc1`, the result was inactive.

Regarding `CCCCCCCCOC(=O)c1ccc(O)cc1`, the outcome was inactive.

For `NC(=O)c1cnccn1`, the compound was called inactive.

Consider `CCCCCCCCCCCCN1CCOCC1`, for which the AC50 is 59.8 µM (active).

Take `O=C(c1ccc(OCCN2CCCCC2)cc1)c1c(-c2ccc(O)cc2)sc2cc(O)ccc12`: the AC50 was 19.6 µM (active) and 17.7 µM (active); the compound was classed as inactive.

Regarding `CC/C(=C(\c1ccccc1)c1ccc(OCCN(C)C)cc1)c1ccccc1`, the outcome was inactive.

`NC(N)=S`: the outcome was inactive.
